In PubChem BioAssay AID1159580 (chemical genetic matrix, 2015):
The campaign covered roughly 5,500 compounds. About 2,000 (36%) were called active. Roughly 18% stayed inconclusive and do not appear here. No stated cut-off is given here; in the data, active means normalized growth mostly below about 0.91 (no sharp cut-off); inconclusive means no clear call, values can overlap the other calls; inactive means mostly above about 0.92. The list shows a part of the results.

Experiment: chemical genetic growth profiling, strain panel (AID 1159580);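 further: tested at 20 µM; growth read once vehicle control cultures reached saturation at 30 °C; 1 = growth at the plate median or of vehicle wells; lower values mean less growth of the strain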
Conditions: growth OD
[1] = S. cerevisiae deletion strains, locus YAL013W, strain DEP1, active compounds read low
[2] = S. cerevisiae deletion strains, locus YBR229C, strain ROT2, active compounds read low
[3] = S. cerevisiae deletion strains, locus YDL101C, strain DUN1, active compounds read low
[4] = S. cerevisiae deletion strains, locus YDL134C, strain PPH21, active compounds read low
[5] = S. cerevisiae deletion strains, locus YDR150W, strain NUM1, active compounds read low
[6] = S. cerevisiae deletion strains, locus YEL061C, strain CIN8, active compounds read low
[7] = S. cerevisiae deletion strains, locus YGR078C, strain PAC10, active compounds read low
[8] = S. cerevisiae deletion strains, locus YHR030C, strain SLT2, active compounds read low
[9] = S. cerevisiae deletion strains, locus YHR087W, strain rtc3, active compounds read low
[10] = S. cerevisiae deletion strains, locus YJL187C, strain SWE1, active compounds read low
[11] = S. cerevisiae deletion strains, locus YJR043C, strain POL32, active compounds read low
[12] = S. cerevisiae deletion strains, locus YJR075W, strain HOC1, active compounds read low
[13] = S. cerevisiae deletion strains, locus YKL190W, strain CNB1, active compounds read low
[14] = S. cerevisiae deletion strains, locus YLR039C, strain RIC1, active compounds read low
[15] = S. cerevisiae deletion strains, locus YLR058C, strain SHM2 (second series), active compounds read low
[16] = S. cerevisiae deletion strains, locus YLR085C, strain ARP6, active compounds read low
[17] = S. cerevisiae deletion strains, locus YLR262C, strain YPT6, active compounds read low
[18] = S. cerevisiae deletion strains, locus YML094W, strain GIM5, active compounds read low
[19] = S. cerevisiae deletion strains, locus YMR219W, strain ESC1, active compounds read low
[20] = S. cerevisiae deletion strains, locus YMR263W, strain SAP30, active compounds read low
[21] = S. cerevisiae deletion strains, locus YNL153C, strain GIM3, active compounds read low
[22] = S. cerevisiae deletion strains, locus YNL298W, strain CLA4 (second series), active compounds read low
[23] = S. cerevisiae deletion strains, locus YNL322C, strain KRE1, active compounds read low
[24] = S. cerevisiae deletion strains, locus YNR030W, strain Alg12, active compounds read low
[25] = S. cerevisiae deletion strains, locus YOL006C, strain TOP1, active compounds read low
[26] = S. cerevisiae deletion strains, locus YPL055C, strain LGE1, active compounds read low
[27] = S. cerevisiae deletion strains, locus YPL241C, strain CIN2, active compounds read low
[28] = S. cerevisiae deletion strains, locus YPR135W, strain CTF4, active compounds read low
[29] = S. cerevisiae deletion strains, locus YCL061C, strain MRC1, active compounds read low

Measured: normalized growth

Nc1ccccc1SCC(=O)Nc1c(F)cccc1F
inactive: [1] 0.982 | [2] 0.998 | [3] 0.979 | [4] 1.04 | [5] 0.977 | [6] 1.03 | [7] 1 | [8] 0.938 | [9] 1.05 | [10] 1.03 | [11] 0.975 | [12] 1.01 | [13] 1.01 | [15] 1.02 | [16] 0.985 | [18] 0.955 | [19] 0.998 | [20] 1.01 | [21] 1.01 | [22] 1.03 | [23] 1 | [24] 1 | [25] 0.903 | [26] 0.994 | [27] 0.977 | [28] 1.02 | S. cerevisiae strains, strain wild type, active compounds read low 1.01
active: [14] 0.672 | [17] 0.595

O=C(Nc1ccccc1F)C(Cl)Cl
inactive: [1] 0.999 | [2] 0.989 | [29] 1 | [3] 0.994 | [4] 0.967 | [5] 1.01 | [6] 1.01 | [7] 0.975 | [8] 1.07 | [9] 0.981 | [11] 0.997 | [12] 0.971 | [13] 0.981 | [14] 1.16 | [15] 0.987 | [16] 0.991 | [17] 1.14 | [18] 0.992 | [19] 0.991 | [20] 0.995 | [21] 1.02 | [22] 0.984 | [23] 0.987 | [24] 0.976 | [25] 1.02 | [26] 0.962 | [27] 0.977 | [28] 0.99

O=C(NC(=O)c1c(F)cccc1F)Nc1ccc(Cl)cc1
inactive: S. cerevisiae deletion strains, locus YAL021C, strain ccr4, active compounds read low 1.03 | S. cerevisiae deletion strains, locus YAL026C, strain drs2, active compounds read low 1.01 | S. cerevisiae deletion strains, locus YAL030W, strain snc1, active compounds read low 1.02 | S. cerevisiae deletion strains, locus YBL061C, strain skt5, active compounds read low 1.01 | S. cerevisiae deletion strains, locus YBR009C, strain hhf1, active compounds read low 1.02 | S. cerevisiae deletion strains, locus YBR023C, strain chs3, active compounds read low 1.02 | S. cerevisiae deletion strains, locus YBR171W, strain sec66, active compounds read low 1.03 | S. cerevisiae deletion strains, locus YBR231C, strain swc5, active compounds read low 1.04 | S. cerevisiae deletion strains, locus YBR279W, strain paf1, active compounds read low 1.01 | S. cerevisiae deletion strains, locus YCL011C, strain gbp2, active compounds read low 1 | S. cerevisiae deletion strains, locus YCL016C, strain dcc1, active compounds read low 1.02 | [29] 1.01 | S. cerevisiae deletion strains, locus YCL069W, strain vba3, active compounds read low 0.996 | S. cerevisiae deletion strains, locus YCR088W, strain abp1, active compounds read low 1 | S. cerevisiae deletion strains, locus YDL005C, strain med2, active compounds read low 1.05 | S. cerevisiae deletion strains, locus YDL040C, strain nat1, active compounds read low 1.03 | S. cerevisiae deletion strains, locus YDR001C, strain nth1, active compounds read low 1.02 | S. cerevisiae deletion strains, locus YDR069C, strain doa4, active compounds read low 1.03 | S. cerevisiae deletion strains, locus YDR137W, strain rgp1, active compounds read low 1.01 | S. cerevisiae deletion strains, locus YDR159W, strain sac3, active compounds read low 1.04 | S. cerevisiae deletion strains, locus YDR195W, strain ref2 1.11 | S. cerevisiae deletion strains, locus YDR297W, strain sur2, active compounds read low 1.03 | S. cerevisiae deletion strains, locus YDR334W, strain swr1, active compounds read low 1.01 | S. cerevisiae deletion strains, locus YDR335W, strain msn5, active compounds read low 1.03 | S. cerevisiae deletion strains, locus YDR392W, strain spt3, active compounds read low 0.955 | S. cerevisiae deletion strains, locus YEL003W, strain gim4, active compounds read low 1.03 | S. cerevisiae deletion strains, locus YEL037C, strain rad23, active compounds read low 1.01 | S. cerevisiae deletion strains, locus YEL061C, strain CIN8 (second series), active compounds read low 1.01 | S. cerevisiae deletion strains, locus YER015W, strain faa2, active compounds read low 1.02 | S. cerevisiae deletion strains, locus YER016W, strain bim1, active compounds read low 1.03 | S. cerevisiae deletion strains, locus YER111C, strain swi4, active compounds read low 1.01 | S. cerevisiae deletion strains, locus YER155C, strain BEM2 (second series), active compounds read low 1.02 | S. cerevisiae deletion strains, locus YFR010W, strain ubp6, active compounds read low 1.01 | S. cerevisiae deletion strains, locus YGL167C, strain pmr1, active compounds read low 1.02 | S. cerevisiae deletion strains, locus YGL173C, strain kem1, active compounds read low 1.01 | S. cerevisiae deletion strains, locus YGL227W, strain vid30, active compounds read low 1.03 | S. cerevisiae deletion strains, locus YGL240W, strain doc1, active compounds read low 1.02 | S. cerevisiae deletion strains, locus YGL253W, strain hxk2, active compounds read low 1.01 | S. cerevisiae deletion strains, locus YHR013C, strain ard1, active compounds read low 1.03 | S. cerevisiae deletion strains, locus YHR027C, strain rpn1, active compounds read low 1.02 | [8] 1.06 | S. cerevisiae deletion strains, locus YHR079C, strain IRE1, active compounds read low 1.04 | S. cerevisiae deletion strains, locus YHR142W, strain chs7, active compounds read low 1.01 | S. cerevisiae deletion strains, locus YJL092W, strain hpr5, active compounds read low 1.02 | S. cerevisiae deletion strains, locus YJL095W, strain BCK1 (second series), active compounds read low 1.01 | S. cerevisiae deletion strains, locus YJL095W, strain BCK1, active compounds read low 1.03 | S. cerevisiae deletion strains, locus YJL115W, strain asf1, active compounds read low 1.04 | S. cerevisiae deletion strains, locus YJL129C, strain trk1, active compounds read low 1.02 | S. cerevisiae deletion strains, locus YJL154C, strain vps35, active compounds read low 1.01 | S. cerevisiae deletion strains, locus YJL164C, strain tpk1, active compounds read low 1 | S. cerevisiae deletion strains, locus YJL166W, strain qcr8, active compounds read low 1.02 | [10] 1.03 | S. cerevisiae deletion strains, locus YJR066W, strain TOR1, active compounds read low 0.956 | S. cerevisiae deletion strains, locus YKL160W, strain elf1, active compounds read low 1 | S. cerevisiae deletion strains, locus YKR026C, strain gcn3, active compounds read low 1.01 | S. cerevisiae deletion strains, locus YKR091W, strain srl3, active compounds read low 1.01 | S. cerevisiae deletion strains, locus YLL001W, strain dnm1, active compounds read low 0.996 | S. cerevisiae deletion strains, locus YLL026W, active compounds read low 1.02 | S. cerevisiae deletion strains, locus YLL041C, strain sdh2, active compounds read low 1.01 | S. cerevisiae deletion strains, locus YLR027C, strain aat2, active compounds read low 1.02 | S. cerevisiae deletion strains, locus YLR113W, strain HOG1, active compounds read low 1.04 | S. cerevisiae deletion strains, locus YLR221C, strain rsa3, active compounds read low 0.994 | S. cerevisiae deletion strains, locus YLR258W, strain gsy2, active compounds read low 1.02 | S. cerevisiae deletion strains, locus YLR262C, strain YPT6 (second series), active compounds read low 0.974 | S. cerevisiae deletion strains, locus YLR320W, strain mms22, active compounds read low 0.988 | S. cerevisiae deletion strains, locus YLR342W, strain FKS1, active compounds read low 1.02 | S. cerevisiae deletion strains, locus YLR357W, strain rsc2, active compounds read low 1.06 | S. cerevisiae deletion strains, locus YLR370C, strain arc18, active compounds read low 1.02 | S. cerevisiae deletion strains, locus YLR384C, strain iki3, active compounds read low 1.03 | S. cerevisiae deletion strains, locus YML120C, strain ndi1, active compounds read low 1 | S. cerevisiae deletion strains, locus YMR058W, strain fet3, active compounds read low 1.02 | S. cerevisiae deletion strains, locus YMR125W, strain sto1, active compounds read low 1.01 | S. cerevisiae deletion strains, locus YMR129W, active compounds read low 1.02 | S. cerevisiae deletion strains, locus YMR205C, strain PFK2, active compounds read low 1.04 | S. cerevisiae deletion strains, locus YMR231W, strain pep5, active compounds read low 1.03 | S. cerevisiae deletion strains, locus YNL071W, strain lat1, active compounds read low 1 | S. cerevisiae deletion strains, locus YNL183C, strain NPR1, active compounds read low 0.954 | S. cerevisiae deletion strains, locus YNL209W, strain ssb2, active compounds read low 1.02 | S. cerevisiae deletion strains, locus YNL248C, strain rpa49, active compounds read low 1 | S. cerevisiae deletion strains, locus YNL322C, strain KRE1 (second series), active compounds read low 1.02 | S. cerevisiae deletion strains, locus YNR049C, strain mso1, active compounds read low 1.02 | S. cerevisiae deletion strains, locus YOR001W, strain rrp6, active compounds read low 1.01 | S. cerevisiae deletion strains, locus YOR070C, strain gyp1, active compounds read low 1.02 | S. cerevisiae deletion strains, locus YOR080W, strain dia2, active compounds read low 1.03 | S. cerevisiae deletion strains, locus YOR083W, strain WHI5, active compounds read low 0.968 | S. cerevisiae deletion strains, locus YOR106W, strain vam3, active compounds read low 1.01 | S. cerevisiae deletion strains, locus YOR231W, strain MKK1, active compounds read low 1.03 | S. cerevisiae deletion strains, locus YOR265W, strain rbl2, active compounds read low 1.02 | S. cerevisiae deletion strains, locus YOR270C, strain vph1, active compounds read low 0.932 | S. cerevisiae deletion strains, locus YOR290C, strain snf2, active compounds read low 1.01 | S. cerevisiae deletion strains, locus YPL051W, strain arl3, active compounds read low 1.01 | S. cerevisiae deletion strains, locus YPL078C, strain atp4, active compounds read low 1 | S. cerevisiae deletion strains, locus YPL106C, strain sse1, active compounds read low 1.02 | S. cerevisiae deletion strains, locus YPL240C, strain hsp82, active compounds read low 1.04 | S. cerevisiae deletion strains, locus YPL256C, strain CLN2, active compounds read low 1.12
